{"source": "PubChem BioAssay (Tox21)", "note": "Activity calls are given as the source filed them. A call without a number means that no potency is given here. Calls follow the shape of the dose curve; as a rule, active = well fitted activation curve with a large enough effect in the repeat runs; inconclusive = weak or mixed curves; inactive = flat fitted curve, though single readings scatter.", "data": [{"assay": "Caspase-3/7 induction in CHO-K1 cells by small molecules, qHTS assay (AID 1346980); also: nearly all actives have a fitted effect of over 15% in size", "conditions": "CHO-K1 caspase-3/7 induction, Caspase-Glo luminescence, 17 h; series mostly up to 92.4 µM", "description": "National Center for Advancing Translational Sciences [NCATS]\nNIH Chemical Genomics Center [NCGC]\nU.S. Environmental Protection Agency [EPA]\nNational Institutes of Environmental Health Sciences [NIEHS]\nNational Toxicology Program [NTP]\nApoptosis is a process of programmed cell death and plays a central role in the development of multicellular organisms. It is a highly regulated process and induces cell death by activating caspases, which are the members of cysteine aspartic acid-specific protease (caspase) family. Caspases involved in apoptosis are classified by their mechanism of action as initiator caspases (caspase-2, -8, -9 and -10) and executioner caspases (caspase-3, -6, and -7). Inhibition of apoptosis results in number of cancers, autoimmune diseases, inflammatory diseases and viral infection. To identify small molecule compounds that induce apoptosis, a homogeneous, luminescent Caspase-Glo 3/7 assay was used. Wild type CHO-K1 cells were used to screen Tox21 libraries for identifying caspase-3/7 activity inducers.\nCHO-K1 cells were dispensed at 1,500 per well in 5uL of culture medium into white solid bottom 1536-well plates (Corning Life Sciences, Corning, NY) using a Multidrop Combi (Thermo Scientific, Waltham, MA) dispenser. The assay plates were incubated at 37 C and 5% CO2 for 5hr, and then 23nL of compounds dissolved in DMSO and positive control were transferred using a Pintool station (Wako, San Diego, CA). The assay plates were incubated at 37C and 5% CO2 for 17hr. For caspase-3/7 activity read, 4uL of Caspase-Glo 3/7 reagent (Promega Corporation, Madison, WI) was added to each well of the assay plates using Flying Reagent Dispenser (FRD, Aurora Discovery, San Diego, CA) and incubated the assay plates at room temperature for 30min. The luminescence signal was quantified using a ViewLux plate reader (Perkin Elmer, Shelton, CT).", "values": [{"smiles": "CC(C)(Oc1ccc(Cl)cc1)C(=O)OCCCOC(=O)C(C)(C)Oc1ccc(Cl)cc1", "Potency": "inactive"}, {"smiles": "Cc1ccc2c(ccc3ccccc32)c1", "Potency": "inactive"}, {"smiles": "CN(C(=O)CCCOc1ccc2[nH]c(=O)ccc2c1)C1CCCCC1", "Potency": "inactive"}, {"smiles": "CN1CCN(C2=Nc3ccccc3Sc3ccc(Cl)cc32)CC1", "Potency": "inactive"}, {"smiles": "CC[C@]12CCCN3CCc4c(n(c5ccccc45)C(=O)C1)[C@@H]32", "Potency": "inactive"}, {"smiles": "COc1ccc(OC)c(OC)c1", "Potency": "inactive"}, {"smiles": "CC(C)NCC(O)c1cc(O)cc(O)c1", "note": "(stereo not given)", "Potency": "inactive"}, {"smiles": "NC(=S)N/N=C/c1cccnc1", "Potency": "inactive"}, {"smiles": "COCCCCCCCCOCCC[Si](C)(O[Si](C)(C)C)O[Si](C)(C)C", "Potency": "inactive"}, {"smiles": "O=C(O)c1cn(C2CC2)c2cc(Cl)c(F)cc2c1=O", "Potency": "inactive"}, {"smiles": "CC(C)CCCCCCOC(=O)c1ccc(C(=O)OCCCCCCC(C)C)c(C(=O)OCCCCCCC(C)C)c1", "Potency": "inactive"}, {"smiles": "NC(N)=N/N=C/c1c(Cl)cccc1Cl", "Potency": "inactive"}, {"smiles": "CCN(CC)CCOc1ccc2c(c1)C(=O)c1cc(OCCN(CC)CC)ccc1-2", "Potency": "inactive"}, {"smiles": "Cl/C(=C\\n1cncn1)c1ccc(Cl)cc1Cl", "Potency": "inactive"}, {"smiles": "CCOC(=O)C1=NN(c2ccccc2)C(=O)C1", "Potency": "inactive"}, {"smiles": "CCCCC(CC)COCCCN", "note": "(stereo not given)", "Potency": "inactive"}, {"smiles": "C=C(C)C(=O)OCCOc1ccccc1", "Potency": "inactive"}, {"smiles": "CCCCOC(=O)c1ccccc1C(=O)OCC(CC)CCCC", "note": "(stereo not given)", "Potency": "inactive"}, {"smiles": "CC(C)(C)C1CCCCC1O", "note": "(stereo not given)", "Potency": "inactive"}, {"smiles": "CCCCc1cc2ccccc2c(OCCN(C)C)n1", "Potency": "inactive"}, {"smiles": "CCCCCCCC/C=C\\CCCCCCCC(N)=O", "Potency": "inactive"}, {"smiles": "c1ccc(OCc2ccc(CCCN3CCOCC3)cc2)cc1", "Potency": "inactive"}, {"smiles": "CCCCOC(O)CC", "note": "(stereo not given)", "Potency": "inactive"}, {"smiles": "CC(=O)N(CC(=O)N(C)C)c1ccccc1", "Potency": "inactive"}, {"smiles": "CC(=O)CC(=O)c1ccccc1", "Potency": "inactive"}, {"smiles": "CC(=O)c1ccc2c(c1)[C@H](NC(=O)c1ccc(F)cc1)[C@@H](O)C(C)(C)O2", "Potency": "inactive"}, {"smiles": "N#CCc1cccc(C(F)(F)F)c1", "Potency": "inactive"}, {"smiles": "CCN(CC)C(C)=O", "Potency": "inactive"}, {"smiles": "CCCCOCCOCCOCCOCCO", "Potency": "inactive"}, {"smiles": "O=C(Cl)c1ccc([N+](=O)[O-])cc1", "Potency": "inactive"}, {"smiles": "C#CCOC(=O)[C@@H](C)Oc1ccc(Oc2ncc(Cl)cc2F)cc1", "Potency": "inactive"}, {"smiles": "CC(C)c1ccccc1C(C)C", "Potency": "inactive"}, {"smiles": "COc1ccccc1OC(=O)Oc1ccccc1OC", "Potency": "inactive"}, {"smiles": "Cn1c(=O)c2c(ncn2CC(O)CO)n(C)c1=O", "note": "(stereo not given)", "Potency": "inactive"}, {"smiles": "Oc1ccc(Cc2ccccc2)cc1", "Potency": "inactive"}, {"smiles": "CCCCCCOC(=O)CCC", "Potency": "inactive"}, {"smiles": "COC(=O)CSc1cc(N=c2sc(=O)n3n2CCCC3)c(F)cc1Cl", "Potency": "inactive"}, {"smiles": "N#CCCNCCC#N", "Potency": "inactive"}, {"smiles": "CC(C)(C)c1cc(CO)cc(C(C)(C)C)c1O", "Potency": "inactive"}, {"smiles": "CC(=O)NCCCS(=O)(=O)O", "Potency": "inactive"}]}]}
